Bioassay records as filed in PubChem BioAssay.
CtBP-E1A inh: qHTS Assay for Inhibitors of the CtBP/E1A Interaction; AlphaScreen GST-E1A/His-CtBP binding, 1536-well; stronger effect = lower value; CtBP / adenovirus E1A interaction (AlphaScreen); activity change, % (test concentration not listed); 0.49% of 340,000 active; in the data active = activity change below about -65%; inconclusive = mostly about -30% to -63%; also: % is scaled to controls: 0 for no effect and ±100 for the full control effect
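AlphaScreen with 125 nM GST-E1A and 125 nM His-CtBP (5X stocks) in Tris pH 8.0, 300 mM NaCl, BSA, Tween 20, TCEP. Compounds preincubated 2 h at 37 deg C, then glutathione donor/nickel acceptor beads added for 1 h at 37 deg C in dark.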
Six1-Eya2 blk: qHTS Assay for Inhibitors of the Six1/Eya2 Interaction. 0.56% of 360,000 active. AlphaScreen GST-Six1/His-Eya2 binding, biochemical; stronger effect = lower value. Homeobox protein SIX1 (Homo sapiens) + Protein phosphatase EYA2 (Homo sapiens), …. activity change, % (concentration not given with the values). AID 651725, 2012; in the data active = activity change below about -65%; inconclusive = mostly about -30% to -63%; also: % is scaled to controls: 0 for no effect and ±100 for the full control effect
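AlphaScreen with GST-Six1 and His-Eya2 (5X mix: 250 nM and 500 nM), glutathione donor and nickel acceptor beads; buffer 50 mM Tris pH 8.0, 300 mM NaCl, 1 mM TCEP; 1 h at 37 C in the dark.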
BAZ2B inh: qHTS Assay for Inhibitors of BAZ2B; AlphaScreen BAZ2B-H3K14Ac peptide displacement; Bromodomain adjacent to zinc finger domain protein 2B (Homo sapiens), Q9UIF8; 4.4% of 360,000 active; Potency, µM (doses to about 114 µM), without a hit: at the top dose activity change, negative = inhibition, actives largely listed as inhibitors; also: potency is read from the fitted curve at half-maximal effect; % is scaled to controls: 0 for no effect and ±100 for the full control effect; nearly all actives have a fitted effect of over 60% in size
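Complex of BAZ2B and biotin-H3K14Ac (50 nM apiece) forms over 30 min at RT, then faces library compounds up to 110 uM for another 30 min; AlphaScreen beads added, 20 min dark incubation, luminescence read.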
G9a block: qHTS Assay for Inhibitors of Histone Lysine Methyltransferase G9a; Histone-lysine N-methyltransferase EHMT2 (Homo sapiens), Q96KQ7; 8.8% of 350,000 active; G9a H3K9 monomethylation, AlphaScreen, 2 h; Potency, µM (top dose mostly 102 µM), inactives show top-dose activity, negative = inhibition, usual class: inhibitors; AID 504332, 2011; also: potency is read from the fitted curve at half-maximal effect; % is scaled to controls: 0 for no effect and ±100 for the full control effect; nearly all actives have a fitted effect of over 75% in size
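G9a (20 nM) preincubated 15 min RT with compounds, then 500 nM biotinylated H3K9 peptide and 20 uM SAM added; 2 h RT reaction. Monomethyl-H3K9 product detected by AlphaScreen with anti-H3K9me1 antibody, streptavidin donor and anti-rabbit IgG acceptor beads.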
HP1b binding inh: HTS for Inhibitors of HP1-beta Chromodomain Interactions with Methylated Histone Tails | Chromobox protein homolog 1 (Homo sapiens), P83916 | AlphaScreen HP1-beta / biotin-H3K9me3 peptide binding | Potency, µM (doses to about 114 µM), without a hit: top-dose activity change, negative = inhibition, hits mostly inhibitors | 0.56% of 390,000 active; also: potency is read from the fitted curve at half-maximal effect; nearly all actives have a fitted effect of over 70% in size
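Compound inhibition of the preformed complex between 50 nM HP1-beta and 50 nM biotinylated H3K9me3 peptide was read by AlphaScreen. Buffer was PBS pH 7.4 with 0.01% Tween-20. Incubations ran 30 min at room temperature, with 10 ug/mL donor/acceptor beads.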
JMJD2A Tudor: qHTS Assay for Inhibitors of JMJD2A-Tudor Domain; Lysine-specific demethylase 4A (Homo sapiens), O75164; AlphaScreen JMJD2A-Tudor / H3K4me3 peptide binding; AID 504339, 2011; 4.4% of 390,000 active; Potency, µM (highest dose often 114 µM), for the others: at the highest dose activity change, negative = inhibition, hits mostly inhibitors; also: potency is read from the fitted curve at half-maximal effect; % is scaled to controls: 0 for no effect and ±100 for the full control effect; nearly all actives have a fitted effect of over 50% in size
Active calls of the source: *; u = inconclusive; x = not tested or not shown; [ ] = dose if it differs, or a comment. In the library only some 10% were active in any assay of this set; here they are far more common. Unless noted, calls follow the shape of the dose curve; as a rule, active = well fitted inhibition curve with a large enough effect; inconclusive = small, poorly fitted or top-dose-only effect; inactive = no such curve, though single readings can be large or run the other way.

SMILES	CtBP-E1A inh	Six1-Eya2 blk	BAZ2B inh	G9a block	HP1b binding inh	JMJD2A Tudor
COc1cccc(-n2nc(C(N)=O)c(O)cc2=O)c1	0.0	9.1	-31.9%	-49.7%	29.5%	-11.2%
Nc1c2c(nc3ccc(Br)cc13)N(C1CCCCC1)CC2	x	x	15.8µM*	3.55µM*	x	x
Cc1cccc(N(C(=O)c2snc(C(N)=O)c2N)C(C(=O)NCC2CCCO2)c2ccc(N(C)C)cc2)c1C (centres undefined)	1.3	9.5	28.2µM*	50.1µM*	-10.1%	-27.3%
NCCNCCNCCN	-93.3*	-84.3*	u	3.0%	44.8%	-33.1%
CCOc1ccccc1OCCOCCN1CC(C)OC(C)C1 (centres undefined)	-0.3	-5.5	u	15.8µM*	-20.6%	u
Cc1cc(CNCCN(C)C)c(C)n1-c1cc(S(=O)(=O)N2CCOCC2)ccc1N1CCCC1	14.1	-1.8	x	x	-14.3%	8.91µM*
O=C(CCc1nnc2ccc(N3CCCCC3)nn12)NCc1ccco1	0.4	-1.6	-17.3%	34.5%	51.5%	-7.5%
C#CCOCCOCCOCCNc1nc(N2CCN(C(=O)[C@H](Cc3ccc(O)cc3)n3cc([C@@H](N)CC(C)C)nn3)CC2)nc(N2CCN(C(=O)[C@H](Cc3cc4ccccc4[nH]3)n3cc([C@@H](N)CC(C)C)nn3)CC2)n1	-12.8	-16.1	25.1µM*	4.8%[12.7 µM]	-9.6%	10µM*
Cc1ccccc1CNC(=O)Nc1cccs1	-3.1	-3.8	-28.3%	7.08µM*	u	-23.9%
CC1S/C(=N/N=C2CCC(C(C)(C)C)CC2)NC1=O (centres undefined)	9.1	1.7	56.2µM*	44.8%[59 µM]	25.6%	-22.0%
CC(C)C(c1nnnn1Cc1ccc(F)cc1)N1CCN(c2ccc(O)cc2)CC1 (centres undefined)	-9.4	-3.4	-33.4%	12.6µM*	70.8µM*	39.8µM*
CC1(C)OC2C(CO)OC(n3cnc4c(=S)nc[nH]c43)C2O1 (centres undefined)	3.5	-3.8	50.1µM*	8.91µM*	u	u
Cc1ccccc1-n1c(SCC(=O)N2CCN(c3ccccc3)CC2)nnc1-c1ccncc1	-6.2	-2.0	11.6%	44.7µM*	20.1%	-22.2%
Nc1ccc2nc(-c3cccnc3)[nH]c2c1	1.4	-28.8	-3.0%	4.1%[59 µM]	15.7%	-5.9%
COc1ccc(S(=O)(=O)Nc2cccc3cccnc23)c([N+](=O)[O-])c1	x	x	x	x	26.7%	u
COc1cccc2cc(S(=O)(=O)c3ccc(F)c(C)c3)c(=O)oc12	x	x	-12.8%	-20.0%[59 µM]	29.6%	-9.4%
O=C(c1ccc(Nc2nc3ccccc3n3nnnc23)cc1)N1CCN(c2ccc(F)cc2)CC1	x	x	-2.4%	2.4%[59 µM]	31.3%	-2.4%
CCc1ccccc1N1CC(c2nc3ccccc3n2Cc2cccc(C)c2)CC1=O (centres undefined)	x	x	-23.0%	1µM*	7.9%	-32.6%
COc1ccccc1NS(=O)(=O)c1cc(NC(=O)Nc2ccc(Cl)cc2Cl)ccc1N1CCCCC1	7.9	-0.6	-6.4%	3.55µM*	u	-32.5%
COc1ccccc1N1CCN(/N=C\c2cccnc2)CC1	-2.9	4.5	79.4µM*	39.8µM*	16.8%	u
CC1CCC(NC(=O)COc2ccc(C(=O)c3ccccc3)cc2)CC1 (centres undefined)	-20.6	9.8	-3.5%	9.2%[59 µM]	11.0%	-11.8%
Cc1ccc(-n2c(Cc3cccn3C)nnc2SCC(=O)Nc2ccc3c(c2)OCO3)cc1	-16.0	-17.3	44.7µM*	u	u	44.7µM*
CCOC(=O)c1c(C)oc2nc(C)nc(NCc3ccc(OC)cc3)c12	x	x	3.0%[57.1 µM]	-3.0%[59 µM]	30.8%	10.7%
Cc1nn(-c2ccccc2)c(C)c1NC(=O)COC(=O)CC(C)c1ccccc1 (centres undefined)	-1.9	-0.9	7.9%	u	26.7%	15.8µM*
C=CCn1c(Cc2cccs2)nnc1SCC(=O)Nc1ccc(C(=O)OCC)cc1	1.0	-4.6	-13.0%	3.7%	36.2%	0.8%
SMILES	CtBP-E1A inh	Six1-Eya2 blk	BAZ2B inh	G9a block	HP1b binding inh	JMJD2A Tudor
Cc1ccc(NC(=O)CN2C(=O)C(c3ccccc3)=NC23CCCCC3)cc1C	x	x	-2.6%	-5.8%[59 µM]	29.9%	-16.1%
CCOc1ccc(CCNC(=O)Cn2nnc(-c3ccc(C(F)(F)F)cc3)n2)cc1OCC	x	x	u	2.7%[59 µM]	32.1%	-7.5%
CC(=O)Nc1ccc2c(COC(=O)CC3Sc4ccccc4NC3=O)cc(=O)oc2c1 (centres undefined)	-20.2	18.5	56.2µM*	x	u	79.4µM*
CN1C(=O)c2[nH]nc(-c3ccc(F)cc3)c2C1c1cccc(O)c1 (centres undefined)	x	x	-5.0%	-38.3%[59 µM]	16.0%	-13.8%
CCOc1ccc(CCNC(c2nnc(-c3ccccc3)o2)c2ccccc2Cl)cc1OCC (centres undefined)	x	x	2.1%	42.8%[59 µM]	74.1%	-20.9%
COc1ccc(NC2C[C@H]3CCCC(=O)N4CC[C@@H](C2)[C@@H]34)cc1 (some centres undefined)	x	x	x	39.8µM*	x	x
COc1cc2c(cc1OC)CN(Cc1cc(=O)n3c(-c4ccccc4)csc3n1)CC2	-0.4	-4.5	-3.8%	25.1µM*	32.4%	-20.4%
C=C(NCc1ccccc1)c1ccccc1O	x	x	x	4.6%[12.7 µM]	x	x
Cc1ccc(C)n1-c1c(C(=O)NCCC(C)C)sc2ncccc12	x	x	0.4%	-4.6%[59 µM]	10.1%[57 µM]	-28.4%
COc1ccc(OC)c(-c2cc(C3CCN(c4ncccc4[N+](=O)[O-])CC3)[nH]n2)c1	-22.1	u	12.6µM*	35.5µM*	u	25.1µM*
Cc1ccc(-c2cn3c(n2)sc2cc(C(=O)NC4CCCc5ccccc54)ccc23)cc1 (centres undefined)	x	x	-3.9%	3.5%[59 µM]	76.6%	-2.6%
C=CCOc1ccc(CNn2cn[nH]c2=S)cc1	-4.2	-1.8	-1.6%	20µM*	24.7%	31.6µM*
CCOc1ccc(CNC(=O)c2sc3nc(C)cc(C)c3c2-n2cccc2)cc1	x	x	-0.6%	-11.2%[59 µM]	-1.5%	-26.2%
CCOc1ccc(CCNC(=O)C2Cc3ccccc3N2C(=O)CC)cc1OCC (centres undefined)	x	x	-10.0%	7.9%[12.7 µM]	30.3%	-2.3%
CN1C(=O)C(=O)/C(=C(/O)c2ccc(Br)cc2)C1c1cccc([N+](=O)[O-])c1 (centres undefined)	-0.4	3.3	-9.1%	50.1µM*	9.8%	-25.2%
COc1ccc(-c2nc(-c3ccccc3)c(-c3ccc(F)cc3)[nH]2)c(OC)c1C	x	x	25.1µM*	u	-12.1%	u
O=c1c2c(-c3ccccc3)csc2nc2n1CCC2	0.0	18.8	8.8%	-36.4%[12.7 µM]	-19.8%	-19.5%
Cc1cccc(C(=O)N2CCCCC2CCN2CCCCC2)c1 (centres undefined)	x	x	-17.1%	-32.9%[59 µM]	4.1%	-16.4%
Nc1nnc(SCC(=O)Nc2cc(S(=O)(=O)N3CCOCC3)ccc2N2CCCC2)s1	7.1	4.9	2.7%	-6.0%[59 µM]	38.0%	-12.7%
O=C(CC1S/C(=N/N=C2CCCCCC2)NC1=O)Nc1ccccc1C(F)(F)F (centres undefined)	-4.2	6.0	2.7%	52.8%	32.8%	-12.0%
COc1ccc(NC(=O)Cc2c(C(=O)O)[nH]c3ccccc23)cc1OC	x	x	-2.3%	11.7%[59 µM]	26.7%	2.7%
CCCCOc1ccc(/C(O)=C2/C(=O)C(=O)N(Cc3cccnc3)C2c2ccncc2)c(C)c1 (centres undefined)	0.4	7.6	-18.9%	44.7µM*	23.3%	-15.2%
